Results: the supplement of paper PMC6555819

Test system: PPARg DBDmut IVT, anti-PPARg (DBD mutation: PPARg1 K132A/R137A, NR concentration 270 nM)
Assay: PBM binding z-score (relative to random genomic background probes); higher = stronger binding; sequences stand for … in GC…GCGATTGACAGCGTAGAATGAAGG
In short: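 Custom Agilent 4×180K protein-binding microarrays carried double-stranded probes. Their 34-nt variable regions held direct-repeat seeds, single-nucleotide variants, half-site ablations and random human genomic background sequences. Arrays were incubated 1 h with ligand-free nuclear receptor dimers in PBS pH 7.4, 2% milk, 0.02% Triton X-100, 1 mM DTT, 0.2 mg/mL BSA and 0.4 mg/ml salmon testes DNA. Antibodies against each partner (one per run) detected binding, and scanned fluorescence was regression-normalized. Binding z-scores use random background probes as reference.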

Sequence | PBM binding z-score
CGTCCAAGGTTAGAGAGGTCAGTGAATGCCGAGT | -1.38
TCTAGCTGGCCAGAGGGTCACTCAAGAGGTACGG | -1.05
TCTATTAGTTGAGTAGGGCAACCGAAACAGCGGA | 0.883
GGAACGAGGGCAAAGTTGAGAGCATCTGTCGACG | 0.305
CCTATGAGTTGACCATAAGGGCAACCGAAGCTCG | -0.386
CAAACTAGGTCACGAAAGGTCAAAGTAGAATGAC | 3.25
GCTAGCAGGACATTTGGGTCACTCAATGACGGGC | -1.5
GCGACTGGGGCAAAGCAGGTTACCAAAAGGTTGG | -0.695
CCTAGTTCGTCAGGAGGTCACACACCGGATATGA | 0.947
GCTGCTAGGTCAATTGATGGTCAGCTAAAGCTCG | 0.185
TCTTGTACATCAAAGGTTAAGAAAGCCGAAGCCT | 0.483
ACTAGTTGGTCAGCTGACGTCACACACAATTCGG | 0.709
ATATGTAGGTTATCGGGTCGTTCAGTTTGCGCAT | 1.58
TCTTGTAGATCCATAGAGGTTAAGAAAGTGCGCT | 0.975
TCTGCTAGGTCACCGATGGTCAGCTAATCTGCTA | 0.734
AGTCAAAGTTCAGGACGAGCTAACGTAAAGCACG | -0.197
ACTATGAGTTGACTTAGGGCAACCGATACGACGC | 1.61
CCTACTGGGCCAAAAAGGTCATTGACGCCGATAA | -0.422
GCGACTGGGGCACCAGCAGGTTACCATAACTTAA | -0.596
TGTCAAAGTTCAAGGGTAACGTAAGTATCCACAC | 1.04
CCTACTGGGTCAAAAAGGTCATTGATGCCGATAA | -0.419
TTACCAGGGTGAGCTGAGGTCGTTGATCCAACTC | -0.726
